# Most compounds without a hit are left out; they make up all but 2.4% or so of the library.
# Pol beta inh: inhibitors of human DNA polymerase beta. P06746. Pol beta primer extension/strand displacement, fluorescence kinetic. Potency, µM (top dose mostly 114 µM), inactives show at the highest dose activity change, negative = inhibition, usual class: inhibitors. 1.3% of 340,000 active; also: % is scaled to controls: 0 for no effect and ±100 for the full control effect
#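 Values derive from four-parameter Hill fits of normalized kinetic data: reads at 0 and 10 min following addition of 50 nM substrate to 10 nM Pol beta preincubated 15 min with compound.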
# Pol iota inh: inhibitors of human DNA polymerase iota. Q9UNA4. Pol iota fluorescent replication assay, 10 min. Potency, µM (highest dose often 115 µM), without a hit: at the highest dose activity, negative = inhibition, actives largely listed as inhibitors. 1% of 390,000 active. AID 588590
#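 Fluorescent replication assay read twice, at 0 min and 10 min after adding 50 nM (final) substrate. Enzyme (10 nM) and compounds were first incubated 15 min at room temperature; enzyme-free buffer wells were negative controls.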
# Pol eta inh: blocks human DNA polymerase eta activity. Q9Y253. recombinant Pol eta, fluorescent DNA replication assay. Potency, µM (highest dose often 114 µM), for inactives: at the top dose activity change, negative = inhibition, actives largely listed as inhibitors. 1.2% of 390,000 active. AID 588591; also: % is scaled to controls: 0 for no effect and ±100 for the full control effect
#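 Pol eta at 10 nM preincubated with compounds 15 min at room temperature; reaction started with fluorescent substrate (50 nM final) and read kinetically at 0 and 10 min.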
# FEN1 inh: human FEN1 inhibition. AID 588795. Potency, µM (highest dose often 114 µM), for the others: at the top dose activity change, negative = inhibition, usual class: inhibitors. Recombinant FEN1 flap cleavage, fluorescence, 15 min. 0.35% of 390,000 active; also: % is scaled to controls: 0 for no effect and ±100 for the full control effect; nearly all actives have a fitted effect of over 65% in size
# Target sequence (P39748 whole entry, looked up): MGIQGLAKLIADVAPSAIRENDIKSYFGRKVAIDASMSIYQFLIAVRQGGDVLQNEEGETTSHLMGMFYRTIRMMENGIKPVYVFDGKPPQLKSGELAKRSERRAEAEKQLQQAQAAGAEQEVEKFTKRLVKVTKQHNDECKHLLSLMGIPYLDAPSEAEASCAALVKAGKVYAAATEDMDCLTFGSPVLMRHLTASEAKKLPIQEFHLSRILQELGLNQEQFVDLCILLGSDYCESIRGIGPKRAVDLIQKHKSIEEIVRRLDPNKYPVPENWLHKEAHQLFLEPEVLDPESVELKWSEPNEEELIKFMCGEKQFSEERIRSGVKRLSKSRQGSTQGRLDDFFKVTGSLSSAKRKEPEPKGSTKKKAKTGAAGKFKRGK
#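 Enzyme 10 nM, 15 min RT preincubation with compound; start with substrate 50 nM final; reads at 0 and 15 min; qHTS titration, four-parameter Hill fit.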
# WRN inhibitor: inhibitors of human WRN helicase; Q14191; WRN helicase unwinding, fluorescent forked duplex, kinetic; AID 651768; 0.46% of 360,000 active; Potency, µM (series often up to 114 µM), for the others: at the top dose activity change, negative = inhibition, hits mostly inhibitors; also: % is scaled to controls: 0 for no effect and ±100 for the full control effect; nearly all actives have a fitted effect of over 55% in size
#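 Kinetic red-fluorescence monitoring (525/598 nm) tracks WRN helicase activity after 100 nM fluorophore-quencher forked duplex and 2 mM ATP are added to 20 nM enzyme pretreated 15 min at room temperature with compound.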
# POLK inh: inhibitors of human DNA polymerase kappa; Q9UBT6; purified Pol kappa, fluorescent DNA synthesis assay, 10 min; Potency, µM (highest dose often 107 µM), for inactives: top-dose activity, negative = inhibition, most hits filed as inhibitors; 0.53% of 400,000 active; also: % is scaled to controls: 0 for no effect and ±100 for the full control effect
#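 Fluorescent qHTS in 1536-well format: enzyme (10 nM) and compound sat 15 min at room temperature before 50 nM substrate (final) was added. Signal taken at 0 and 10 min; no-enzyme buffer wells were negative controls.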
# * hit, by the source's call; ? = inconclusive; / = no result given; ! = not confirmed by another sample; [ ] = dose if it differs, or a comment. Calls follow the shape of the dose curve; as a rule, active = well fitted curve in the direction sought with a large enough effect; inconclusive = small, poorly fitted or top-dose-only effect, or another doubt; inactive = no such curve, though single readings can be large; an effect the other way counts as inactive or inconclusive. Potency is read from the fitted curve at half-maximal effect.
SMILES,Pol beta inh,Pol iota inh,Pol eta inh,FEN1 inh,WRN inhibitor,POLK inh
Cc1cc2nc(/C(C#N)=C\c3ccc(-c4ccccc4C(=O)O)o3)[nH]c2cc1C,?,?,25µM*,?,-15%[11.6 µM],?
C=CCSC1=N/C(=C\c2cc(OCC)c(OC(C)=O)c([N+](=O)[O-])c2)C(=O)S1,20µM*,20µM*,?,56µM*,16%,32µM*
Cc1ccc(CC(=O)Nc2c(C(=O)N3CCN(c4ccccc4)CC3)oc3ccccc23)cc1,18%,13%,-4%,-8%,/,-5%
CSc1nc2c(c(=O)n1Cc1ccccc1)SC(C)C2 (configuration not stated),-26%,-6%,-1%,-12%,-13%,-2%[60.1 µM]
CCOc1ccccc1NC(=O)c1cc(-c2ccncc2)nc2c(Cl)cccc12,16µM*,-10%,-4%,2%,-22%,-16%
CCOc1ccc2nc(N3CCCC(C(=O)NCCc4ccc(OCC)c(OCC)c4)C3)sc2c1 (configuration not stated),-17%,30%,-20%,13%,/,-7%
Oc1cccc(O)c1O,/,/,/,/,/,3µM*
O=C(NNC(=O)c1ccc2ccccc2c1)Nc1ccc(F)cc1,45µM*,?,-15%,-5%,2%,-3%
Cc1cc(C)c(S(=O)(=O)Nc2ccc3oc4c(c3c2)C(=O)CC(C)(C)C4)cc1C,-12%,79µM*,-10%,-15%,/,-3%
Cc1nonc1NC(=O)CSc1nc2ccccc2[nH]1,?,?,?,10%,-29%,-5%
CC(=O)c1ccccc1NC(=O)CSc1nnc2ccccn12,4%,/,/,/,/,/
O=C(NCCO)c1ccc2nc(-c3ccco3)c(-c3ccco3)nc2c1,50µM*,2.5µM*,3.5µM*,45µM*,11µM*,25µM*
Cc1ccc(NC(=O)CSc2ncc(S(=O)(=O)c3ccc(C(C)C)cc3)c(=O)[nH]2)cc1C,20µM*,?,?,-13%,/,-13%
O=C1c2ccccc2C(=O)N1OS(=O)(=O)c1ccc(F)cc1,30%,-16%,-7%,-3%,3%,-8%
CC(C)C(NC(=O)/C(=C/c1ccco1)NC(=O)c1ccc(Br)o1)C(=O)O (configuration not stated),40µM*,?,20µM*,9%,-7%,?
O=S1(=O)N[C@H](Cc2ccccc2)COc2cc(N3CCN(Cc4ccccc4F)CC3)ccc21,/,/,/,/,3%,/
CN1/C(=C\C(=O)COC(=O)Cn2nnc(-c3ccccc3)n2)C(C)(C)c2ccccc21,?,?,?,?,50µM*,-23%
COc1cc(NC(=O)CSc2ncc(S(=O)(=O)c3ccc(Br)cc3)c(=O)[nH]2)cc(OC)c1,50µM*,?,?,9%,/,-17%
COc1ccc(C(=O)NCC(c2cccnc2)N2CCc3ccccc32)cc1 (configuration not stated),-10%,1%,-28%,-1%,/,-9%
COc1cc2c(NC3CCN(C)CC3)nc(N3CCCN(C)CC3)nc2cc1OCC1CCCNC1 (configuration not stated),/,-22%,/,20µM*,/,-17%
CCOC(=O)c1ccc(S(=O)(=O)Nc2nc3cc(S(=O)(=O)NC4=NCCCCC4)ccc3s2)cc1,1%,14µM*,-5%,-8%,?,-3%
Cc1oc(-c2cccc(Br)c2)nc1CSc1nc2ncccc2[nH]1,0%,13%,-11%,5%,/,-16%
O=C(NCc1ccco1)C1Cc2ccccc2CN1C(=O)c1ccco1 (configuration not stated),22µM*,32µM*,32µM*,11%,-7%[11.6 µM],?
COc1ccc2oc(=O)cc(CN3CCN(C(=O)c4ccccc4Br)CC3)c2c1,3%,-1%,-16%,10%,/,-10%
CCCc1ccc(C(=O)NNC(=O)c2ccc(Br)cc2)cc1,45µM*,?,?,3%,-12%,-21%
SMILES,Pol beta inh,Pol iota inh,Pol eta inh,FEN1 inh,WRN inhibitor,POLK inh
C#CCOCCOCCOCCNc1nc(N2CCN(C(=O)CCCCCCCCCCNC(=O)Cn3cc(CCCCCN)nn3)CC2)nc(N2CCN(C(=O)CCCCCCCCCCNC(=O)Cn3cc(CCCCCN)nn3)CC2)n1,/,?,-18%,89µM*,79µM*,-14%
O=C(/C=C/c1ccc([N+](=O)[O-])cc1)N1CCN(S(=O)(=O)c2ccccc2)CC1,/,-2%,-7%,2%,-21%,-9%
CC(C)N1CCC(N2CCN(C3CCCC3)CC2CCO)CC1 (configuration not stated),17%,61%,-20%,-4%,9%[57.1 µM],1%
C=CCn1c(COc2ccccc2F)nnc1SCC(=O)NC(=O)NCc1ccco1,40µM*,32µM*,?,-6%,-18%,?
N#Cc1cccc(NC(=O)N2CC3(CCN(C(=O)c4cc(C(F)(F)F)cc(C(F)(F)F)c4)CC3)C2)c1,/,/,/,/,/,-6%[60.1 µM]
CCN(CC(=O)Nc1ccc(NC(C)=O)cc1)C(=O)c1c(C)nn(Cc2ccc(C)cc2)c1Cl,/,-11%,-12%,-13%,10%,-3%
CCN1CCN(C(=O)Cn2ncc3c4ccccc4n(Cc4ccccc4)c3c2=O)CC1,24%,16%,-11%,-8%,/,-6%
CC1(C)CC[C@]2(C(=O)O[C@@H]3OC(CO)[C@@H](O)[C@H](O)[C@H]3O)CC[C@]3(C)C(=CCC4[C@@]5(C)CC[C@H](O[C@@H]6OC(C(=O)O)[C@@H](O)[C@H](O)[C@H]6O)C(C)(C)C5CC[C@]43C)[C@@H]2C1 (some centres not stated),/,-25%,?,-3%,11%,-28%
Cc1cc(SCC(=O)NC(=O)NCc2ccco2)nc2c(C)cccc12,16µM*,?,-26%,-9%,-21%,-22%
CN(CCc1ccccc1)C(=O)c1ccc(NC(=O)Cc2ccc(NC(=O)C3CCN(C(=O)C4CCC4)CC3)cc2)cc1,/,21%,-24%,-5%,-1%,1%
CSCc1ccc(C(=O)OCC(=O)NC2CCCC2)o1,/,/,5%,/,8%,/
C=C/C(C)=C/[C@@]1(C)SC(=O)C(C)=C1O,25µM*,?,14µM*,/,/,/
COc1ccc(CN(C)CC(=O)Nc2sc3c(c2C#N)CCC3)c(OC)c1,20µM*,32%,-26%,-12%,0%[57.1 µM],-13%
O=C(O)CN1C(=O)/C(=C\c2cc(Br)ccc2OCc2ccc(Cl)cc2Cl)SC1=S,22µM*,?,?,-25%,-6%,11%
Cc1ccc(CNC(=O)Cn2c(=O)n(-c3ccc(C)cc3)c(=O)c3c2c2cc(C)ccc2n3C)cc1,2%,?,1%,13%,/,?
CN1C(=O)c2ccccc2Sc2ccc(NC(=O)Cc3c(F)cccc3Cl)cc21,20µM*,?,-15%,-15%,/,-10%[60.1 µM]
CCC(c1nnnn1Cc1ccccc1)N(Cc1ccccc1)Cc1cc2cc(C)ccc2[nH]c1=O (configuration not stated),/,20%,/,?,/,-17%
O=c1c2c3c(sc2nnn1Cc1ccc(F)cc1)CCCC3,-3%,-5%,-6%,-12%,/,0%[60.1 µM]

# High-throughput results as filed in PubChem BioAssay.
